Compound activity as filed in PubChem BioAssay.
Most compounds without a hit are left out; they make up all but 4.8% or so of the library.
ssDAF-12 act: S. stercoralis DAF-12 activation, primary screen | HEK293 ssDAF-12/GRIP1 lit1-tk-luc reporter, luminescence; % of 3 µM dafachronic acid response | activation, % at 6.8 µM | 370,000 tested, 1% active;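 active means activation above the mean over all tested compounds plus 3 SD, cut at about 0.9% in these data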;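 further: 0% = DMSO-only wells and 100% = 3 µM delta7-dafachronic acid wells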
SMARCA2 activ: increases SMARCA2 function in MMTV reporter cells | 370,000 tested, 1% active | MG213 cells, MMTV-luciferase reporter, dexamethasone, overnight | activation, % at 9.1 µM; in the data active means activation above about 7.8%;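 further: 0% = vehicle wells and 100% = reference activator wells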
DAX1 inh-1: blocks DAX1 repression of SF-1 activated StAR promoter; HEK293T StAR-luciferase reporter, SF-1/DAX-1 repression relief; inhibition, % at 6.8 µM; 370,000 tested, 1.1% active;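 active means inhibition above the mean over all tested compounds plus 3 SD, cut at about 3.6% in these data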;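 further: 0% = DAX-1 cells with DMSO and 100% = cells lacking DAX-1 with DMSO; higher inhibition means more luminescence from relief of DAX-1 repression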
hcDAF-12 act: activates DAF-12 receptor from parasite H. contortus. HEK293 hcDAF-12 lit1-tk-luc reporter, luminescence; 0% DMSO, 100% Δ7-dafachronic acid. activation, % at 6.8 µM. 370,000 tested, 1.4% active. AID 652067;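 active means activation above the mean of all tested compounds plus 3 SD, cut at about 5.5% in these data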;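 further: 100% = response to 3 µM Δ7-dafachronic acid high control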
hgDAF-12 ag: agonists of H. glycines DAF-12 nuclear receptor; HEK293 GAL4-hgDAF12 UAS-luciferase reporter, agonist luminescence; normalized to butyrate control; activation, % at 6.8 µM; 370,000 tested, 1.8% active; AID 687014;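 active means activation above a cutoff set at the mean of all screened compounds plus 3 SD, cut at about 10% in these data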;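 further: 0% = DMSO wells and 100% = sodium butyrate wells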
DAX1 inh-2: inhibits human nuclear receptor DAX1; 340,000 tested, 0.99% active; P51843; AID 504766; HEK293 Gal4-DAX1 luciferase reporter, luminescence; inhibition, % at 6.75 µM;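 active means inhibition above the mean over all tested compounds plus 3 SD, cut at about 4.2% in these data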;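 further: 0% = DAX1-transfected cells with DMSO and 100% = empty-vector control cells with DMSO; inhibition shows as a rise in luminescence from relieved DAX1 repression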
Target sequence (P51843 207-470 limits assumed): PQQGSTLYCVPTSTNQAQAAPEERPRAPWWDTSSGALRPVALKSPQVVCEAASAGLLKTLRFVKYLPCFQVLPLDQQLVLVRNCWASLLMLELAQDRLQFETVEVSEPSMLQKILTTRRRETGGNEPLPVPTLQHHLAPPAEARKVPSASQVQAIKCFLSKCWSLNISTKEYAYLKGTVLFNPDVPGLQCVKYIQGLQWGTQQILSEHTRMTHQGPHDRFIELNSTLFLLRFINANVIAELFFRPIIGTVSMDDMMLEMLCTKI
Numbers without * were called inactive; · = no result shown.

SMILES | ssDAF-12 act | SMARCA2 activ | DAX1 inh-1 | hcDAF-12 act | hgDAF-12 ag | DAX1 inh-2
c1ccc(Nc2nc(N3CCOCC3)nc(N3CCOCC3)n2)cc1 | -2 | 2 | -1 | -3 | -1 | -1
O=C1[C@@H]2Cc3c([nH]c4ccccc34)C(c3ccccc3)N2C(=O)CN1C1CC1 (some centres undefined) | 0 | 2 | -1 | 4 | 0 | 1
NC(=O)C1C(=O)c2ccccc2C1(C[N+](=O)[O-])c1ccccc1 (centres undefined) | 0 | -2 | 1 | 5.8* | -2 | 0
COC(=O)C[C@@H]1C[C@@H]2c3cc(NS(=O)(=O)c4ccccc4)ccc3O[C@@H]2[C@@H](CO)O1 | -2 | 3 | 1 | 0 | 13* | 1
Cc1cc(NC(=O)CSc2nnc(COc3ccccc3)o2)no1 | -1 | 1 | 0 | -1 | 3 | 2
CC(=O)c1ccc(OCCCC(=O)N2CCN(S(=O)(=O)c3ccc(C(C)C)cc3)CC2)cc1 | -2 | -1 | -6 | -3 | -6 | -1
CCOC(=O)c1[nH]c2ccc(OC)cc2c1NC(=O)c1ccccc1C(=O)O | 0 | -1 | 1 | 2 | 5 | 4.3*
CC1CCCC(NC(=O)COC(=O)c2cccs2)C1C (centres undefined) | -1 | 6 | 2 | -1 | 0 | 1
N#CCCN(Cc1cccnc1)C(=S)NC(=O)c1ccccc1 | -1 | 0 | -1 | 2 | 1 | 4.6*
CC(=O)c1sc2nc(-c3cccs3)ccc2c1N | 0 | 1 | 0 | 1 | 4 | 1
COc1cc2cc(CCCOC(=O)c3cc(OC)c(OC)c(OC)c3)oc(=O)c2cc1OC | -1 | 0 | 0 | 0 | 0 | -1
O=C(O)c1ccccc1-c1ccccc1C(=O)Nc1ccc2c(c1)CCC2 | -1 | 1 | 0 | -1 | 1 | 0
CN(CCc1ccccn1)C(=O)CCC1CCCN(C(=O)c2c(F)ccc(F)c2F)C1 (centres undefined) | -1 | -3 | 0 | 0 | 0 | 0
CCCCNC(=S)N(CCN(CC)CC)Cc1cc2cc3c(cc2[nH]c1=O)OCCO3 | -1 | 4 | 0 | 0 | 1 | 4.3*
CCOC(=O)C(C)Sc1ccc2nnc(CCNS(=O)(=O)c3ccccc3)n2n1 (centres undefined) | -1 | 1 | 0 | -1 | 0 | 5.8*
CCCN(C(=O)c1nc2nc(C)cc(C)n2n1)c1c(N)n(Cc2ccccc2)c(=O)[nH]c1=O | -1 | -3 | 3.8* | -2 | -1 | 2
O=c1[nH]c(-c2ccc3c(c2)OCO3)nc2c1sc(=S)n2-c1ccccc1 | 1.0* | -1 | 0 | 2 | -2 | 2
Cc1cc(NC(=O)CSc2nc3c(C)ccc(C)c3cc2C#N)no1 | -1 | -4 | 0 | -1 | 0 | 5.7*
COC(=O)c1[nH]c2ccc(F)cc2c1NS(=O)(=O)c1ccc(OC)cc1OC | 1.1* | 3 | 0 | 2 | 3 | 0
CCOC(=O)C(CCCCCCC(NC(C)=O)(C(=O)OCC)C(=O)OCC)(NC(C)=O)C(=O)OCC | -1 | 1 | 0 | 0 | 0 | 4.7*
CC1CN(CC(=O)Nc2cccc(C(=O)Nc3cccc(C(F)(F)F)c3)c2)CC(C)O1 (centres undefined) | -2 | 3 | -2 | -3 | -3 | -3
Nc1ccc2oc3ccc(N)cc3c(=O)c2c1 | 1 | 2 | 4.2* | 5.6* | 11* | 0
COc1ccc2nc(NC(=S)NC(=O)c3ccco3)sc2c1 | 0 | 3 | 1 | 3 | 11* | 1
CC(C)[C@@H](C)/C=C/[C@@H](C)[C@H]1CC[C@@H]2[C@]1(C)CCC1[C@]23C=C[C@]2(C[C@@H](O)CC[C@]12C)N(c1ncc(C(F)(F)F)cc1Cl)O3 (some centres undefined) | 0 | 0 | 0 | 1 | 0 | ·
Cc1cc(C(=O)Nc2nc3c(s2)CCCC3)cs1 | 0 | 0 | 3 | 6.0* | 9 | -1
SMILES | ssDAF-12 act | SMARCA2 activ | DAX1 inh-1 | hcDAF-12 act | hgDAF-12 ag | DAX1 inh-2
CCOc1ccccc1CN1CCN(Cc2ccc3cc(F)ccc3n2)CC1CCO (centres undefined) | 0 | -2 | 0 | 5 | 2 | 5.4*
COc1ccc(C(=O)Nc2scc(-c3ccc(Cl)cc3Cl)c2C(N)=O)cc1 | -1 | 5 | 1 | 2 | 2 | 2
Cc1ccc(NC(=O)N(C2=NCC(C)S2)c2ccccc2)cc1 (centres undefined) | -1 | 1 | 1 | 1 | 7 | 2
CCC(CO)NCc1cc(OC)c(OCC(=O)NCCc2ccccc2)cc1Br (centres undefined) | -2 | 8.3* | 0 | -1 | 3 | 1
CCSc1nnc(NC(=O)c2ccc3ccccc3n2)s1 | 1.0* | 5 | 1 | 6.3* | 4 | 1
CN(Cc1cccs1)C(=O)COc1cccc(-n2cnnn2)c1 | -1 | -2 | -1 | -1 | -1 | 1
O=C(O)CCc1nc(-c2cccs2)no1 | 0 | 0 | 0 | 1 | 1 | 0
CCOc1ccc2cc(C#N)c(SCC(=O)N3CCOCC3)nc2c1 | 0 | 8 | 3 | 3 | 11* | 3
COc1ccc(NC(=O)c2cc(C3CC3)on2)c(OC)c1 | 1.1* | 0 | 2 | 5 | 6 | 1
CS(=O)(=O)c1ccc2nc(NC(=O)C3COc4ccccc4O3)sc2c1 (centres undefined) | -1 | 5 | 1 | 0 | 3 | 0
O=C(NCc1ccccc1)C(c1ccccn1)N(C(=O)c1csnn1)c1ccccc1F (centres undefined) | -1 | -1 | 0 | 0 | -2 | 1
Cc1nc(NC(=S)NC(=O)COc2ccc(Cl)cc2)ccc1Br | -1 | -1 | -1 | 0 | 2 | 6.0*
CC(=O)[C@@]1(O)Cc2c(O)c3c(c(O)c2[C@H](O[C@H]2C[C@H](N)[C@H](O)[C@H](C)O2)C1)C(=O)c1ccccc1C3=O | 3.6* | -12 | -14 | 4 | -5 | ·
Cc1csc(NC(=O)c2cccn2C)n1 | 0 | 3 | 3 | 5 | 12* | 2
Cc1cc(C)n(-c2nc3ccccc3[nH]c2=O)n1 | -1 | 0 | 0 | -1 | 2 | 4.3*
O=C(Nc1nc2ccc([N+](=O)[O-])cc2s1)c1ccco1 | 0 | 5 | 4.2* | 2 | 8 | ·
O=C(CSc1nc(O)cc(=O)n1-c1ccccc1)N1CCCCC1 | · | · | · | · | · | -1
COC(=O)c1ccccc1NC(=O)Cn1cnc2cc(C)c(C)cc21 | -2 | -3 | 0 | -1 | -3 | -2
CN(C)c1ccc(C(=O)/C=C/c2ccco2)cc1 | 0.9* | 4 | 2 | 6 | 13* | -1
COC(=O)C1N[C@@H]([C@@H](NC(=O)COc2ccccc2)C(=O)NC2CC2)SC1(C)C (some centres undefined) | -2 | -1 | 0 | -1 | 0 | 0
O=C(NCCc1c[nH]c2ccccc12)c1cccc(S(=O)(=O)Nc2ccccc2Cl)c1 | 1.1* | -5 | 0 | 6.0* | -5 | 0
Nc1ccc(S(=O)(=O)NCc2ccccn2)cc1 | -1 | -2 | 0 | 2 | 3 | 2
Cc1ccc(S(=O)(=O)N2CCN(c3cnn(C)c(=O)c3Cl)CC2)cc1 | -2 | 3 | -1 | -1 | -1 | 0
CNc1ccc(/C=C/C(=O)c2ccc(C)cc2)cc1[N+](=O)[O-] | -2 | -1 | 0 | -3 | -3 | -1
CC(C)CCOCC(=O)Nc1cccc(C(=O)O)c1 | 0 | 3 | 3 | 4 | 12* | -2
